Screens: PubChem, Buhrlage Lab, Dana-Farber Cancer Institute and Novartis Institutes for BioMedical Research (Cambridge, Mass)
Shown are actives, neighbours in structure and some others; about 13% of the full set was active somewhere.
USP8 block: blocks human USP8 ubiquitin-rhodamine cleavage. inhibition, % at 20 µM. AID 1645853. 47,000 tested, 4.2% active. purified USP8, Ub-rhodamine cleavage fluorescence, 30 min
USP10 inh: blocks human USP10 ubiquitin-rhodamine cleavage; Q14694; purified USP10, Ub-rhodamine fluorescence, 60 min; inhibition, % at 20 µM; 47,000 tested, 1.1% active; AID 1645856
Target sequence (Q14694 whole entry, looked up): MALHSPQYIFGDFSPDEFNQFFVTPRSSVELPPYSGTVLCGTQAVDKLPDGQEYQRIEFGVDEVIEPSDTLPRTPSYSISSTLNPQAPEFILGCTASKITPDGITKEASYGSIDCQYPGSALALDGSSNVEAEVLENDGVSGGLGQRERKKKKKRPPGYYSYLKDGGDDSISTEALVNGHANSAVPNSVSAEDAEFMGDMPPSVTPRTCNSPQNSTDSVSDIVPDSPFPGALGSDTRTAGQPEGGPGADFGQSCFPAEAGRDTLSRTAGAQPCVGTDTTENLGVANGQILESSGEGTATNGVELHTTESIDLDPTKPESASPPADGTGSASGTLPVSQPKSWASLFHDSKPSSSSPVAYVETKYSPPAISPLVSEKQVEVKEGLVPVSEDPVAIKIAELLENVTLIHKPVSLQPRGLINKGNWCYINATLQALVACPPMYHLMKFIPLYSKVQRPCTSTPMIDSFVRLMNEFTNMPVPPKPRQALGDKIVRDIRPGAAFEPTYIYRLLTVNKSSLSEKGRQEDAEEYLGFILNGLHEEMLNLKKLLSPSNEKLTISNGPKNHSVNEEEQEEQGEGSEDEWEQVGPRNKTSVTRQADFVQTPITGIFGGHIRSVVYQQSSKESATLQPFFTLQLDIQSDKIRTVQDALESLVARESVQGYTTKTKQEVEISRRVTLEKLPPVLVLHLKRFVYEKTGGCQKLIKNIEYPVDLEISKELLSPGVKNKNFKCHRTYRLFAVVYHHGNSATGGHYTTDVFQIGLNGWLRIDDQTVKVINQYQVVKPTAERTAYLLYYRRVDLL
USP17 inh: human USP17-like deubiquitinase inhibition; A8MUK1; purified USP17, Ub-rhodamine cleavage fluorescence, 3 h; inhibition, % at 50 µM; 47,000 tested, 6.5% active; AID 1645855
USP7 inh: inhibitors of human USP7 deubiquitinase. Q93009. inhibition, % at 20 µM. purified USP7, Ub-rhodamine cleavage fluorescence. 47,000 tested, 0.3% active
USP28 block: blocks human USP28 ubiquitin-rhodamine cleavage; inhibition, % at 25 µM; purified USP28, Ub-rhodamine cleavage fluorescence, 30 min; Q96RU2; 47,000 tested, 3% active
USP30 block: inhibitors of human USP30 deubiquitinase. AID 1645860. inhibition, % at 25 µM. Q70CQ3. purified USP30, Ub-rhodamine cleavage fluorescence. 47,000 tested, 5.3% active
Large screens that a line does not name were inactive. Rule as the data show it: active = inhibition above about 30%; inactive = the rest.

N#Cc1ccc(N2CCN(S(=O)(=O)c3ccc(Cl)cc3)CC2)cc1	USP30 block 31
CC(=O)Nc1ccc(S(=O)(=O)Nc2ccc(Nc3ccc(-n4cccn4)nn3)cc2)cc1	USP17 inh 36, USP30 block 50
O=c1c(NCc2ccc(F)cc2)nccn1-c1ccc2c(c1)OCO2	none
Cc1cc(O)c(Oc2cc(C)cc(O)c2O)c(O)c1	USP17 inh 47, USP28 block 47, USP30 block 31
COc1ccc(OC)c(-n2c(SCC(=O)N3CCc4ccccc43)nnc2-c2cccc(S(=O)(=O)N(C)C)c2)c1	USP17 inh 48, USP28 block 43, USP30 block 49
Cc1cc(C)c(S(=O)(=O)N2CC(c3ccccc3)CC2=O)c(C)c1 (centres undefined)	none
CC(NC(=O)c1ccc2ccccc2n1)c1ccccc1 (centres undefined)	USP30 block 44
Cc1ccc(NC(=O)c2ccccc2)c(=O)n1CC(=O)N1CCN(c2ccccc2F)CC1	USP30 block 30.1 (no result: USP17 inh)
Cc1cccc2nc(CSc3nc4ccc([N+](=O)[O-])cc4[nH]3)cn12	USP8 block 62.5, USP10 inh 60.5
CC(=O)N1CCc2ccccc2C1C(=O)NCc1ccc2c(c1)OCO2 (centres undefined)	none
N#Cc1ccc(-c2ccncc2)[nH]c1=O	none
Fc1cccc(-c2ccc3c(C4CCCN4c4ncccn4)nnn3c2)c1 (centres undefined)	none
COc1cccc(CN2CCC3(Cc4ccccc4CNC3=O)C2)n1 (centres undefined)	none
O=C(Nc1ccc(F)cc1F)NC1Cc2ccccc2C1	USP30 block 65.7
CCc1nc2ccccc2c(NC(=O)Cc2ccc(OC)c(OC)c2)c1C	none
COc1ccc(NC(=O)CCc2c(C)nc3c(c2C)c(=O)n(C)c(=O)n3C)cc1	none
Fc1ccc(Cn2cc(-c3noc(-c4ccccn4)n3)nn2)cc1	none
O=C(c1ccc2cc[nH]c2c1)N1CCC2(CC1)N=C(c1ccccc1)NO2	USP17 inh 33.9
Cc1ccc2c(c1)C(=O)N(CC(=O)N1CCC(O)CC1)CC1(CCOCC1)O2	none
COc1ccc(CNC(=O)c2ccc(Oc3nccnc3N3CCCCC3)cc2)cc1OC	none
CCN(C(=O)C(=O)c1cn(CC(=O)N2CCOCC2)c2ccccc12)c1ccccc1	none
c1ccc(CNc2nnc(-c3nc(C4CC4)no3)c3ccccc23)cc1	none (no result: USP28 block, USP30 block)
CC1(C(=O)N2CCC3(C2)c2ccccc2S(=O)(=O)N3Cc2ccccc2)CC1 (centres undefined)	none
O=C(Nc1cc(Cl)ccc1-n1cncn1)c1ccc(S(=O)(=O)N2CCCC2)cc1	USP30 block 66
c1ccc2c(c1)C(N1CCCC1)CCC21CCN(C2CCOCC2)CC1 (centres undefined)	none
CCOC(=O)c1cnc(Nc2ccc(F)c(Cl)c2)c2ccccc12	USP17 inh 44.2
CCS(=O)(=O)N1Cc2ccccc2CC1C(=O)Nc1nc(-c2ccccc2)c(C)s1 (centres undefined)	USP8 block 46
O=C(Cn1cnc2c(cnn2-c2ccccc2)c1=O)Nc1cccc([N+](=O)[O-])c1	USP17 inh 42.3
O=C(CCCn1c(=O)[nH]c2ccccc2c1=O)N1CCN(c2ccc(Cl)cc2)CC1	USP30 block 41.4
Cc1cccc(O)c1C(=O)O[C@H](C)c1cccc2nc3c(C(=O)O)cccc3nc12	USP17 inh 38
C=CC(C)(C)[C@@]12C[C@H]3c4nc5ccccc5c(=O)n4[C@H](C)C(=O)N3[C@@H]1N(C(C)=O)c1ccccc12	none
Cc1ccc(-c2ncc(C(=O)Nc3ccc(Cl)cc3)c(-c3ccncc3)n2)cc1	none
CCOc1ccc2[nH]c(=O)c(CN(C(=O)c3cccs3)C3CCCC3)cc2c1	USP17 inh 65.8
CCOC(=O)N1CCN(C(=O)c2ccc3c(=O)n(Cc4ccco4)c(=O)[nH]c3c2)CC1	none
O=C(Cn1c(=O)c2ccccc2n(CC(=O)Nc2cccc(F)c2)c1=O)NCCc1ccccc1	USP10 inh 30.1, USP30 block 37.6
O=C(Nc1ccc(F)cc1F)C1CC(=O)N(Cc2ccccc2)C1 (centres undefined)	none
Oc1sc(C=Nc2ccc(F)cc2)c2ccccc12	USP8 block 68
Cc1c(Cl)cccc1NC(=O)c1cc(C(F)(F)F)n(C)n1	none
CCC(Sc1nc2ccncc2[nH]1)C(=O)N(CC)c1ccccc1 (centres undefined)	none
